The entries come from a sample that favours hits as a whole.
Tg IFNy HTS: blocks Toxoplasma gondii growth in the presence of IFN-gamma; Toxoplasma gondii growth in IFN-gamma-treated host cells; active compounds read low; activity change, negative = inhibition, % (concentration not given with the values); hit rate 3.8% among 69,000; AID 1259416; in the data active = activity change below about -70%, passing the limit was not always enough;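 also: host cells are HeLa cells infected with Toxoplasma gondii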
The depositor's hits bear a star; ! = a repeat was not active.

SMILES	Tg IFNy HTS
CO[C@H]1CN(C)C(=O)c2cc(NC(=O)c3nc4ccccc4s3)ccc2OC[C@H](C)NC[C@H]1C	-111*
OCC1(O)CCCN(Cc2ccncc2)CC1 (configuration not stated)	-1
COc1ccc(-c2cnc(N)cn2)cc1Cl	-88*
Cc1nc2ncnn2c(NCc2ccc3c(c2)OCO3)c1Cc1ccccc1	-95*
O=c1[nH]c2cc3c(cc2cc1CNc1cccc2c1CCCC2)OCCO3	7
CC(C)(C)C1CCc2nc(-c3cccnc3)nc(Nc3cccc(C(F)(F)F)c3)c2C1 (configuration not stated)	-73*
Cc1c(Cl)c(C(=O)N2CCCC3(CC2)CN(C)C(=O)O3)nn1C (configuration not stated)	6
Cc1csc2c(N3CCC(O)(CO)CC3)ncnc12	2
O=C(NCc1cc(F)cc(F)c1)c1c(O)c2cccnc2n(-c2cccc(F)c2)c1=O	106
O=C(c1cccc(F)c1)N1CCc2c([nH]c3ccccc23)C1c1ccccc1 (configuration not stated)	-46
CC1CCN(S(=O)(=O)c2ccc3c(ccc(=O)n3CC(=O)Nc3cccc(F)c3)c2)CC1	-81*
Cc1cccc(NC(=O)c2nnn(Cc3nc(-c4cccc(Cl)c4)oc3C)c2C)c1C	21
COc1cc2c(c(OC)c1OC)-c1ccc(OC)c(=O)cc1[C@@H](NC(C)=O)CC2	-72*!
Fc1cnc(NC2COC3(CCCN(CC4CCOCC4)C3)C2)nc1 (configuration not stated)	-2
COc1ncccc1CN1Cc2nnn(C)c2C(COCC2CC2)C1 (configuration not stated)	-8
S=c1sc2ccccc2n1CCn1c(=S)sc2ccccc21	23
Cc1ccc(-c2cc(O)c3c(c2)CN(CC2CCCN2C)CCO3)s1 (configuration not stated)	-6
Cc1ccc(N(Cc2nc(-c3cccc(Cl)c3)oc2C)S(=O)(=O)c2cccs2)cc1	-48
COC(=O)Nc1ccc(S(=O)(=O)N2CCCCC2)cc1	25
COc1cc(C(=O)NCCc2csc(-c3ccc(C(F)(F)F)cc3)n2)cc(OC)c1OC	26
Nc1cccc(C(=O)O)c1	3
c1cnc(N2CCc3onc(COc4cccnc4)c3C2)nc1	-44
CCOCC12CCCOC1CCN(C(=O)CC1C=CCC1)C2 (configuration not stated)	-2
N#Cc1cnn(-c2ncnc3c2cnn3-c2ccccc2)c1N	-93*
Cc1cc2cc(NC(=O)CNC(=O)c3nc4ncccn4n3)cc(Cl)c2o1	5
SMILES	Tg IFNy HTS
Cc1cc(C)c(NC(=O)CN2C(=O)CCc3cc(S(=O)(=O)N4CCC(C)CC4)ccc32)c(C)c1	-31
O=C(O)c1ccc2nc3c(nc2c1)-c1cccc2cccc-3c12	-110*
N[C@@H](Cc1ccc(O)cc1)C(=O)N1CCc2onc(-c3ccccc3)c2C1	9
C[C@@H]1CN([C@H](C)CO)C(=O)c2ccccc2-c2ccccc2CO[C@H]1CN(C)C(=O)Nc1ccc(-c2ccccc2)cc1	-76*
O=C(Nc1ccccn1)C1CCN(C(=O)c2ccc3nsnc3c2)C1 (configuration not stated)	18
COc1ccc(CNC(=O)c2c(O)c3cccnc3[nH]c2=O)cc1OC	117
Cc1cc(C(F)F)n2ncc(C(=O)N3CCC(O)(Cn4ccc5ccncc54)CC3)c2n1	-31
COc1ccccc1CN(c1nc(CCN)nc2ccccc12)C1CC1	80
CCOc1cccc(C2c3[nH]c4ccccc4c3CCN2C(=O)c2ccccc2OC)c1 (configuration not stated)	-105*
CC(=O)c1ccc2c(c1)[C@@H]1C=CC[C@@H]1[C@H](c1cc3c(cc1Br)OCO3)N2	-75*
CCCCNC(=O)c1nc(Nc2cccc(C)c2)c2ccccc2n1	-57
O=c1[nH]c(N2CCOCC2)nc2c1CCN(Cc1ccccc1)CC2	-28
Cc1cccc(Nc2nc(C(=O)Nc3cc(F)ccc3F)nc3ccccc23)c1	-12
O=C(CN1C(=O)COc2c(Cl)cccc21)Nc1ccc2nc[nH]c(=O)c2c1	-1
COC(=O)c1sccc1S(=O)(=O)Nc1ccc(Nc2ccccc2)cc1OC	-1
COc1ccc2c3c(n(C)c2c1)[C@H](CO)N(C(=O)C1CCOCC1)CC31CCN(C(=O)c2ccncc2)CC1	41
COCCNC(=O)[C@@H]1C[C@@H]2CCN(Cc3cnn(C)c3)C[C@@H]2O1	-21
O=c1cc(-c2ccccc2)oc2cc(O)ccc12	28
OC(c1ccccc1)(c1ccccc1)C1CCN(Cc2ncc[nH]2)CC1	-6
Cc1ccc(Nc2nc(C(=O)Nc3cccc(Br)c3)nc3ccccc23)cc1	39
CCN1C(=O)CCc2cc(NC(=O)c3n[nH]c4ccccc34)ccc21	125
CC(C)(C)c1cc(-c2cc(C(F)(F)F)[nH]n2)c2c(c1)C(C)(C)CC2	-87*
CCOc1ccc(NC(=O)Nc2ccc(-c3nc(-c4cccc(Br)c4)co3)cc2)cc1	1
Cc1ccc(-c2cnc3ccccc3n2)cc1NC(=O)c1ccc(Br)o1	325
O=S(=O)(NCCc1ccncc1)c1cc(C(F)(F)F)cc(C(F)(F)F)c1	22
SMILES	Tg IFNy HTS
COC(=O)c1c(NCc2ccc(F)cc2F)c2cc(F)ccc2[nH]c1=O	6
Cc1ccc(-c2nc(Cn3nnc(-c4nc(-c5ccccc5Br)no4)c3C)c(C)o2)cc1	-23
CC(C)NC(=O)N1CCC2(c3ccccc3)CN(Cc3cccnc3)CC2C1 (configuration not stated)	-9
COC[C@H]1CCCN1Cc1ccc(C(=O)Nc2cnn(C)c2)cc1	3
O=C(NCCc1csc(-c2cccc(F)c2)n1)c1ccc(Br)cc1	-50
CCOc1ccc(-c2cc3c(=O)n(Cc4nc(-c5ccccc5OC)oc4C)ccn3n2)cc1Cl	161
Cc1ccc(NC(=O)NC(=O)c2c(C)noc2-c2snnc2C)cc1	-107*
CC(C)c1ccc(NC(=O)C2CC(=O)N(CCc3c[nH]c4ccc(Cl)cc34)C2)cc1 (configuration not stated)	-70
COc1cc(C(=O)NCCCn2ccnc2C)nc(OC)n1	-11
Cc1ccccc1CNC(=O)c1nc(N2CCOCC2)c2ccccc2n1	-35
CN1CCN(CCC2CCCCN2)CC1 (configuration not stated)	17
CC(=O)Nc1ccc(NC(=O)c2nc(-c3ccc(C)cc3)n3c2CCCCC3)cn1	-99*
O=c1c2c3ccccc3[nH]c2c2cccc3c2n1CC3	-89*
CC(=O)N[C@@H]1C[C@H](CC(C)C)O[C@H](c2c(C)n(C)n(-c3ccccc3)c2=O)C1	-1
O=C(NC1CCC1)[C@H]1C[C@@H]2CN(C(=O)Nc3ccc(Cl)cc3)C[C@H]1O2	-7
O=C1N(Cc2ccccn2)C(=O)C2(CCN(CC3CC=CCC3)CC2)N1Cc1ccccc1 (configuration not stated)	-3
CCc1ccc(CN2CC[C@@H]3[C@H]2CCN3c2nncs2)o1	-35
O=C(c1n[nH]c2c1CCCC2)N1CCC(c2[nH]ncc2-c2ccccc2)CC1	-49
Cc1nc(C(C)C)sc1C(=O)N(C)Cc1nncn1C(C)C	17
Cc1c(NC(=O)CSc2nnc(-c3cccs3)s2)c(=O)n(-c2ccccc2)n1C	-26
O=C(Cn1ncc2c(N3CCCCCC3)ncnc21)NCc1cc(F)cc(F)c1	58
Clc1ccc(C(Cn2ccnc2)OCc2c(Cl)cccc2Cl)c(Cl)c1 (configuration not stated)	-70
Cc1ccc(C)c(NC(=O)Cn2ncc3c(N4CCN(c5ccccn5)CC4)ncnc32)c1	-3
COc1ccc(S(=O)(=O)N(C)C[C@@H]2Oc3ccc(NC(=O)Nc4ccc(C(F)(F)F)cc4)cc3C(=O)N([C@H](C)CO)C[C@@H]2C)cc1	-37
Cc1ccc(CNC(=O)c2nc(Nc3ccccc3)c3ccccc3n2)cc1	57

Source: PubChem BioAssay (Broad Institute)
